Laboratory results: paper PMC7862700, “An all-to-all approach to the identification of sequence-specific readers for epigenetic DNA modifications on cytosine”

Tests used:
Experiment in all cases: DAPPL (digital affinity profiling via proximity ligation, sequencing); 10 mM Tris-HCl pH 7.5, 50 mM NaCl, 1 mM DTT, 4% glycerol, room temperature, 30 min; GST-TFs on glutathione beads, 16-mer random dsDNA library, 0.1% formaldehyde crosslink after washing; high values mean tight binding
Details in all cases: protein: recombinant; tags: N-terminal GST; dsDNA, one strand shown
FLI1 = target: T1, FLI1 (Homo sapiens, UniProt Q01543 1-452)
T1 sequence: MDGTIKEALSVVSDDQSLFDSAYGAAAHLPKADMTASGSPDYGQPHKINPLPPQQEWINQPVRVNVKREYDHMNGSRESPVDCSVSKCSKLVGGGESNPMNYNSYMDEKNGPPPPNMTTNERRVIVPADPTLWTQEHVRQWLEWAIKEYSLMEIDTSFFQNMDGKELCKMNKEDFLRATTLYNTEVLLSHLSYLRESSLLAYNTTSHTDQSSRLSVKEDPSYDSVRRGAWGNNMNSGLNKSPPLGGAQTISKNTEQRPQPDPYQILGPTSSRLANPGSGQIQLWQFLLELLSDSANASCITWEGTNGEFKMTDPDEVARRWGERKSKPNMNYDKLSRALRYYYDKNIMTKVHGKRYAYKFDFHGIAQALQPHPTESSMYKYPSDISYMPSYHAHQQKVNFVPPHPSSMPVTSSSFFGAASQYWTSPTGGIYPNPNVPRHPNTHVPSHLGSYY
How it was run: (§1)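 Pools were built from human transcription factors expressed in yeast as GST fusions, captured on glutathione beads and DNA-barcoded, along with a tag-only sample. Incubation with 200 nmole of a 16-mer random double-stranded DNA library lasted 30 min at room temperature in Tris/NaCl/DTT/glycerol buffer, and was followed by washing, 0.1% formaldehyde crosslinking, proximity ligation, PCR amplification and Illumina NextSeq500 sequencing. Binding signal is the quotient of each hexamer's read frequency for a factor and its frequency for the tag-only sample.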

ELK1 = target: T2, ELK1 (Homo sapiens, UniProt P19419 1-428)
T2 sequence: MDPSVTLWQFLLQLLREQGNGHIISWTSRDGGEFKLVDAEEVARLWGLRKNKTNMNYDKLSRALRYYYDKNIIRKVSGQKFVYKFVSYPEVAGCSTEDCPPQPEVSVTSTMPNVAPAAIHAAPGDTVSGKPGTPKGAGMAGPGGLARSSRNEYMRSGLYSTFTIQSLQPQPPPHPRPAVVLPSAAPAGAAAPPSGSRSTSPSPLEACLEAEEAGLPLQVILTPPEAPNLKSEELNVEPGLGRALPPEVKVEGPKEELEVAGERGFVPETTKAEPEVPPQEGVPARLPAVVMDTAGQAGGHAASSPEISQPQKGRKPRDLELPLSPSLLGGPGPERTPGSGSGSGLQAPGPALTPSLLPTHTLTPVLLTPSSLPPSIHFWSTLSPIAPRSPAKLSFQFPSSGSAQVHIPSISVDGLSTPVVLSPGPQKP
How it was run: as §1

GABPA = target: T3, GABPA (Homo sapiens, UniProt Q06546 1-454)
T3 sequence: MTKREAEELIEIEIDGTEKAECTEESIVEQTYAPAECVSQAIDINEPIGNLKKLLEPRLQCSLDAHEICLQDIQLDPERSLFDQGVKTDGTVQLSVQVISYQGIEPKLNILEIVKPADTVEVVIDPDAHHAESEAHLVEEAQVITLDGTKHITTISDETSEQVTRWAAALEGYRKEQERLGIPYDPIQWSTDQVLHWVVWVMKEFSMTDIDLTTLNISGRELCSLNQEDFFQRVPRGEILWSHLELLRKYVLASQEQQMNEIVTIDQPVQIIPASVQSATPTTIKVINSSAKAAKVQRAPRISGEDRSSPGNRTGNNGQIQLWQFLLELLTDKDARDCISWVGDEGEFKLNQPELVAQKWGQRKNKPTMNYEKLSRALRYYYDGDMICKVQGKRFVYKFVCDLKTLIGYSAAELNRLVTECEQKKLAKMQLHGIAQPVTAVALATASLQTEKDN
How it was run: as §1

ERG = target: T4, ERG (Homo sapiens, UniProt P11308 1-479)
T4 sequence: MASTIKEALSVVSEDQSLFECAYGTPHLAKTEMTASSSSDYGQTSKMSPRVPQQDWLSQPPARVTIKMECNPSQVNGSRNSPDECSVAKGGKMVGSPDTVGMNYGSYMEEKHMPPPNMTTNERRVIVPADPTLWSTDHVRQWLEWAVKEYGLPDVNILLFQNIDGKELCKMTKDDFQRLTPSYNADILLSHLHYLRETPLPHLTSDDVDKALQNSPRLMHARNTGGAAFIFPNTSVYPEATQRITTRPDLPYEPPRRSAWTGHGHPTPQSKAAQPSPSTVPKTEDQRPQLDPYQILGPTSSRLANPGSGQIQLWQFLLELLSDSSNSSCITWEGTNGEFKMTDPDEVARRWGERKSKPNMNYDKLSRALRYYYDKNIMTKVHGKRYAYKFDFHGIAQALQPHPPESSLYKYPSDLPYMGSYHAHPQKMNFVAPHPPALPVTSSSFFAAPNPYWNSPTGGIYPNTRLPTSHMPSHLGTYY
How it was run: as §1

ELF1 = ELF1 (Homo sapiens, UniProt P32519 1-619)
ELF1, sequence (P32519 whole entry): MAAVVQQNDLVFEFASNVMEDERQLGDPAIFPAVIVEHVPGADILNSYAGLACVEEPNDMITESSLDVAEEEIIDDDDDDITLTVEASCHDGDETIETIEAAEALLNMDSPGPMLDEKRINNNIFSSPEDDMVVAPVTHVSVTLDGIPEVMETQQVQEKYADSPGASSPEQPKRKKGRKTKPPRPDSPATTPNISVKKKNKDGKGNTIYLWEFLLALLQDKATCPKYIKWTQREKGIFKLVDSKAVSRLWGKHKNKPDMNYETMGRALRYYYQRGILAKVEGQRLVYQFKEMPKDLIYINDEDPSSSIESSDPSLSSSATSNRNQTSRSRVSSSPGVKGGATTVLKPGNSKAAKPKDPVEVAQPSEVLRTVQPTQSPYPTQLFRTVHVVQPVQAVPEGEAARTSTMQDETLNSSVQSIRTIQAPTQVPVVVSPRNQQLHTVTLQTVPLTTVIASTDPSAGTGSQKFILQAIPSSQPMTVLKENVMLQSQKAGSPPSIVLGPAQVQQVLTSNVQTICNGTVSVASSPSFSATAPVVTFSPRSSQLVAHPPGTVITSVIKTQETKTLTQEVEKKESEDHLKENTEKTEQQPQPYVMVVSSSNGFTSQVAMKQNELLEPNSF
How it was run: as §1

EHF = target: T5, EHF (Homo sapiens, UniProt Q9NZC4 1-300)
T5 sequence: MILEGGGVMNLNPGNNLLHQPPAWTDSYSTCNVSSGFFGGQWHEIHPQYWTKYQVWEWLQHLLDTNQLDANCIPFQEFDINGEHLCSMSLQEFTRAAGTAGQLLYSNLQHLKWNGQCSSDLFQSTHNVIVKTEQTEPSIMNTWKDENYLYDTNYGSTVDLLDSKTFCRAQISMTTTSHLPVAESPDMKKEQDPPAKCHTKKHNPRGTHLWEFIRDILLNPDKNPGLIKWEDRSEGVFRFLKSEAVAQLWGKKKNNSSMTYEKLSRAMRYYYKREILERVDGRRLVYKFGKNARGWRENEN
How it was run: as §1

SPI1 = SPI1 (Homo sapiens, UniProt P17947 1-270)
How it was run: as §1

SPIB = SPIB (Homo sapiens, UniProt Q01892 1-262)
SPIB, sequence (Q01892 whole entry): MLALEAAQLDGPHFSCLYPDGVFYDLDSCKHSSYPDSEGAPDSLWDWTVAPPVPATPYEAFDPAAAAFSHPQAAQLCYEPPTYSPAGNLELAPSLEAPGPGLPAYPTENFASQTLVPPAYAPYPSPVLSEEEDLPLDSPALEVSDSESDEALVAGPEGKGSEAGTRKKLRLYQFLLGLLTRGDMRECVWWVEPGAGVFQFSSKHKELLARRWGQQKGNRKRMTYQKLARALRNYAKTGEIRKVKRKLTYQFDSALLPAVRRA
How it was run: as §1

ELK3 = target: T6, ELK3 (Homo sapiens, UniProt P41970 1-407)
T6 sequence: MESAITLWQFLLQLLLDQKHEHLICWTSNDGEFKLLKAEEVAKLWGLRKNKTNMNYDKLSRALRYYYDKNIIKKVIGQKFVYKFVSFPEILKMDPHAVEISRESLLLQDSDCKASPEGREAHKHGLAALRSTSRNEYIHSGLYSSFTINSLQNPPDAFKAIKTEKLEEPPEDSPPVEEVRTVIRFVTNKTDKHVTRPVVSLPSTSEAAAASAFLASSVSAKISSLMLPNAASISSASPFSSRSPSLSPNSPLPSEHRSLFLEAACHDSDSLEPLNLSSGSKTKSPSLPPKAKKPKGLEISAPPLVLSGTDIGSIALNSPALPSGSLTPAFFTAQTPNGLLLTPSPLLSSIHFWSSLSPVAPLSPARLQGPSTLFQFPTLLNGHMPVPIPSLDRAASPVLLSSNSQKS
How it was run: as §1

CCTAAA was tested, and the binding signal (FLI1) was 1.35 fold enrichment (6-mer frequency, TF over GST control), the binding signal (ELK1) was 1.26 fold enrichment (6-mer frequency, TF over GST control) and the binding signal (GABPA) was 1.25 fold enrichment (6-mer frequency, TF over GST control). For the same sequence, the binding signal (ERG) was 1.37 fold enrichment (6-mer frequency, TF over GST control), the binding signal (ELF1) was 1.34 fold enrichment (6-mer frequency, TF over GST control) and the binding signal (EHF) was 1.28 fold enrichment (6-mer frequency, TF over GST control). For the same sequence, the binding signal (SPI1) was 1.25 fold enrichment (6-mer frequency, TF over GST control), the binding signal (SPIB) was 1.26 fold enrichment (6-mer frequency, TF over GST control) and the binding signal (ELK3) was 1.4 fold enrichment (6-mer frequency, TF over GST control).

With GCATTT the binding signal (FLI1) was 1.38 fold enrichment (6-mer frequency, TF over GST control), the binding signal (ELK1) was 1.38 fold enrichment (6-mer frequency, TF over GST control) and the binding signal (GABPA) was 1.36 fold enrichment (6-mer frequency, TF over GST control). For the same sequence, the binding signal (ERG) was 1.3 fold enrichment (6-mer frequency, TF over GST control), the binding signal (ELF1) was 1.33 fold enrichment (6-mer frequency, TF over GST control) and the binding signal (EHF) was 1.37 fold enrichment (6-mer frequency, TF over GST control). For the same sequence, the binding signal (SPI1) was 1.58 fold enrichment (6-mer frequency, TF over GST control), the binding signal (SPIB) was 1.38 fold enrichment (6-mer frequency, TF over GST control) and the binding signal (ELK3) was 1.4 fold enrichment (6-mer frequency, TF over GST control).

With TAAGTA the binding signal (FLI1) was 1.21 fold enrichment (6-mer frequency, TF over GST control), the binding signal (ELK1) was 1.26 fold enrichment (6-mer frequency, TF over GST control) and the binding signal (GABPA) was 1.28 fold enrichment (6-mer frequency, TF over GST control). The binding signal (ERG) was 1.22 fold enrichment (6-mer frequency, TF over GST control), the binding signal (ELF1) was 1.24 fold enrichment (6-mer frequency, TF over GST control) and the binding signal (EHF) was 1.19 fold enrichment (6-mer frequency, TF over GST control). For the same sequence, the binding signal (SPI1) was 1.16 fold enrichment (6-mer frequency, TF over GST control), the binding signal (SPIB) was 1.22 fold enrichment (6-mer frequency, TF over GST control) and the binding signal (ELK3) was 1.22 fold enrichment (6-mer frequency, TF over GST control).

With TCTAAT the binding signal (FLI1) was 1.2 fold enrichment (6-mer frequency, TF over GST control), the binding signal (ELK1) was 1.17 fold enrichment (6-mer frequency, TF over GST control) and the binding signal (GABPA) was 1.18 fold enrichment (6-mer frequency, TF over GST control). The binding signal (ERG) was 1.17 fold enrichment (6-mer frequency, TF over GST control), the binding signal (ELF1) was 1.14 fold enrichment (6-mer frequency, TF over GST control) and the binding signal (EHF) was 1.26 fold enrichment (6-mer frequency, TF over GST control). The binding signal (SPI1) was 1.19 fold enrichment (6-mer frequency, TF over GST control), the binding signal (SPIB) was 1.16 fold enrichment (6-mer frequency, TF over GST control) and the binding signal (ELK3) was 1.21 fold enrichment (6-mer frequency, TF over GST control).

In the case of TGAATA, the binding signal (FLI1) is reported as 1.05 fold enrichment (6-mer frequency, TF over GST control), the binding signal (ELK1) is reported as 1.11 fold enrichment (6-mer frequency, TF over GST control) and the binding signal (GABPA) is reported as 1.2 fold enrichment (6-mer frequency, TF over GST control). For the same sequence, the binding signal (ERG) was 1.08 fold enrichment (6-mer frequency, TF over GST control), the binding signal (ELF1) was 1.1 fold enrichment (6-mer frequency, TF over GST control) and the binding signal (EHF) was 1.12 fold enrichment (6-mer frequency, TF over GST control). The binding signal (SPI1) was 1.08 fold enrichment (6-mer frequency, TF over GST control), the binding signal (SPIB) was 1.05 fold enrichment (6-mer frequency, TF over GST control) and the binding signal (ELK3) was 1.06 fold enrichment (6-mer frequency, TF over GST control).

TCTTTA was tested, and the binding signal (FLI1) was 1.22 fold enrichment (6-mer frequency, TF over GST control), the binding signal (ELK1) was 1.25 fold enrichment (6-mer frequency, TF over GST control) and the binding signal (GABPA) was 1.33 fold enrichment (6-mer frequency, TF over GST control). For the same sequence, the binding signal (ERG) was 1.29 fold enrichment (6-mer frequency, TF over GST control), the binding signal (ELF1) was 1.31 fold enrichment (6-mer frequency, TF over GST control) and the binding signal (EHF) was 1.25 fold enrichment (6-mer frequency, TF over GST control). For the same sequence, the binding signal (SPI1) was 1.32 fold enrichment (6-mer frequency, TF over GST control), the binding signal (SPIB) was 1.21 fold enrichment (6-mer frequency, TF over GST control) and the binding signal (ELK3) was 1.27 fold enrichment (6-mer frequency, TF over GST control).

ATCTGC was tested, and the binding signal (FLI1) was 1.3 fold enrichment (6-mer frequency, TF over GST control), the binding signal (ELK1) was 1.28 fold enrichment (6-mer frequency, TF over GST control) and the binding signal (GABPA) was 1.47 fold enrichment (6-mer frequency, TF over GST control). For the same sequence, the binding signal (ERG) was 1.37 fold enrichment (6-mer frequency, TF over GST control), the binding signal (ELF1) was 1.45 fold enrichment (6-mer frequency, TF over GST control) and the binding signal (EHF) was 1.34 fold enrichment (6-mer frequency, TF over GST control). The binding signal (SPI1) was 1.44 fold enrichment (6-mer frequency, TF over GST control), the binding signal (SPIB) was 1.41 fold enrichment (6-mer frequency, TF over GST control) and the binding signal (ELK3) was 1.34 fold enrichment (6-mer frequency, TF over GST control).

With ACTGCT the binding signal (FLI1) was 1.44 fold enrichment (6-mer frequency, TF over GST control), the binding signal (ELK1) was 1.45 fold enrichment (6-mer frequency, TF over GST control) and the binding signal (GABPA) was 1.29 fold enrichment (6-mer frequency, TF over GST control). For the same sequence, the binding signal (ERG) was 1.29 fold enrichment (6-mer frequency, TF over GST control), the binding signal (ELF1) was 1.35 fold enrichment (6-mer frequency, TF over GST control) and the binding signal (EHF) was 1.41 fold enrichment (6-mer frequency, TF over GST control). For the same sequence, the binding signal (SPI1) was 1.46 fold enrichment (6-mer frequency, TF over GST control), the binding signal (SPIB) was 1.36 fold enrichment (6-mer frequency, TF over GST control) and the binding signal (ELK3) was 1.26 fold enrichment (6-mer frequency, TF over GST control).
